The record followed here is PMC7862700, “An all-to-all approach to the identification of sequence-specific readers for epigenetic DNA modifications on cytosine”.

Holding throughout (test): DAPPL (digital affinity profiling via proximity ligation, sequencing); 10 mM Tris-HCl pH 7.5, 50 mM NaCl, 1 mM DTT, 4% glycerol, room temperature, 30 min; GST-TFs on glutathione beads, 16-mer random dsDNA library, 0.1% formaldehyde crosslink after washing; high values mean tight binding
One assay addresses T1, FLI1 (Homo sapiens, UniProt Q01543 1-452).
T1 sequence: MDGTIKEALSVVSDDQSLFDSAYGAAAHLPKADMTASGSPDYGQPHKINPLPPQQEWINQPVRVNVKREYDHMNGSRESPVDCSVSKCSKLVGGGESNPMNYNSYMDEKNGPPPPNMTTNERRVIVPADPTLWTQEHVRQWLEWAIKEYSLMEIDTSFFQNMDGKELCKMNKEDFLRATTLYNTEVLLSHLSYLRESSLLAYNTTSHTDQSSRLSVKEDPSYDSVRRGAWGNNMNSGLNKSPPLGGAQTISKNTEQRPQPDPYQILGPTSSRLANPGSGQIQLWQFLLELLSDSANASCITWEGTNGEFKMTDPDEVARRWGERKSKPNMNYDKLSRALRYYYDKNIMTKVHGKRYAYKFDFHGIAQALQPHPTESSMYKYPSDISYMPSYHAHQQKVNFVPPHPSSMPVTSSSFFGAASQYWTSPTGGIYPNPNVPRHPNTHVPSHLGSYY
The following applies: protein: recombinant; tags: N-terminal GST; dsDNA, one strand shown. Put shortly:
(§1)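 Binding signal is defined as a hexamer's read frequency for one factor over its frequency for the tag-only sample. To obtain reads, GST-fused human transcription factors were expressed in yeast, captured on glutathione beads, barcoded with DNA and pooled with that sample. Pools met 200 nmole of a 16-mer random double-stranded DNA library in Tris/NaCl/DTT/glycerol buffer for 30 min at room temperature before washing, 0.1% formaldehyde crosslinking, proximity ligation (BsaI/T4 ligase, 1 h, 37 °C), PCR and Illumina NextSeq500 sequencing.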

For another assay, the target named is T2, ELK1 (Homo sapiens, UniProt P19419 1-428).
T2 sequence: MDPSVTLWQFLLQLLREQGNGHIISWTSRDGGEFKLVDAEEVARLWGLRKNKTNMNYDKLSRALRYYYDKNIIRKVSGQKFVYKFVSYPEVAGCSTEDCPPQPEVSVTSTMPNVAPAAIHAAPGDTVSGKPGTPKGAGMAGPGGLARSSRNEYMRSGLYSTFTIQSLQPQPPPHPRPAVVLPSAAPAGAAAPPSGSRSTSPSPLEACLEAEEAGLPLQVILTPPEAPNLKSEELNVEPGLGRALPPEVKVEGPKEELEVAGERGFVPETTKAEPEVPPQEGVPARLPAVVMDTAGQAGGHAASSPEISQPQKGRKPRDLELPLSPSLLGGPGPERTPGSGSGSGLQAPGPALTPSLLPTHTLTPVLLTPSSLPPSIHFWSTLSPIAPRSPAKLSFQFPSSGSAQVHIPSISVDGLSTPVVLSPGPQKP
The conditions noted are these: protein: recombinant; tags: N-terminal GST; dsDNA, one strand shown. The procedure, abridged:
as §1

A further assay concerns the target T3, GABPA (Homo sapiens, UniProt Q06546 1-454).
T3 sequence: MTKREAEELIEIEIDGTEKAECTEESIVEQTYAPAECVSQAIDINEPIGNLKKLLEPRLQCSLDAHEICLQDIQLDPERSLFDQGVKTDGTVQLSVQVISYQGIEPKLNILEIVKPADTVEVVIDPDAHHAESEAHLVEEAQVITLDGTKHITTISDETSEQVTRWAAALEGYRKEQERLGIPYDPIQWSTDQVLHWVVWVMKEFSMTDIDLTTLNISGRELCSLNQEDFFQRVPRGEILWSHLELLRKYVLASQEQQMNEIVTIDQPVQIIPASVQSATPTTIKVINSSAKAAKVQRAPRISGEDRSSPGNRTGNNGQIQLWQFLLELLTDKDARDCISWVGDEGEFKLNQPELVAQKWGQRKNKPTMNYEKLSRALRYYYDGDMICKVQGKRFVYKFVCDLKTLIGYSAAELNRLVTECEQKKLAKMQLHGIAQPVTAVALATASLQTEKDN
The conditions noted are these: protein: recombinant; tags: N-terminal GST; dsDNA, one strand shown. Put shortly:
as §1

The target of a further assay is T4, ERG (Homo sapiens, UniProt P11308 1-479).
T4 sequence: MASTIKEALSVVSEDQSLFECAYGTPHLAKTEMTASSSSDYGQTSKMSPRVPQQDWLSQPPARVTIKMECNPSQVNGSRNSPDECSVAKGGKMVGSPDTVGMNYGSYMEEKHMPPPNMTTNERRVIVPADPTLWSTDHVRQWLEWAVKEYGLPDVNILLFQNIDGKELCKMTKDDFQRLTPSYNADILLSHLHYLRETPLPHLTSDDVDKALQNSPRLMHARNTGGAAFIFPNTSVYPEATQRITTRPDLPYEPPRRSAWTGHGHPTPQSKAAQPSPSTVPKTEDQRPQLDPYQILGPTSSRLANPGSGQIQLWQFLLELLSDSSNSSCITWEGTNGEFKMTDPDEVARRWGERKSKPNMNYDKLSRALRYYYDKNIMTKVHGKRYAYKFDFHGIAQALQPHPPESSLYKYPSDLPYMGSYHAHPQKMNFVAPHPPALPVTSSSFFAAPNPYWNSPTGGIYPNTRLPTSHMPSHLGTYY
The conditions noted are these: protein: recombinant; tags: N-terminal GST; dsDNA, one strand shown. Put shortly:
as §1

The target of the next assay is ELF1 (Homo sapiens, UniProt P32519 1-619). The following applies: protein: recombinant; tags: N-terminal GST; dsDNA, one strand shown. Put shortly: as §1
ELF1, sequence (P32519 whole entry): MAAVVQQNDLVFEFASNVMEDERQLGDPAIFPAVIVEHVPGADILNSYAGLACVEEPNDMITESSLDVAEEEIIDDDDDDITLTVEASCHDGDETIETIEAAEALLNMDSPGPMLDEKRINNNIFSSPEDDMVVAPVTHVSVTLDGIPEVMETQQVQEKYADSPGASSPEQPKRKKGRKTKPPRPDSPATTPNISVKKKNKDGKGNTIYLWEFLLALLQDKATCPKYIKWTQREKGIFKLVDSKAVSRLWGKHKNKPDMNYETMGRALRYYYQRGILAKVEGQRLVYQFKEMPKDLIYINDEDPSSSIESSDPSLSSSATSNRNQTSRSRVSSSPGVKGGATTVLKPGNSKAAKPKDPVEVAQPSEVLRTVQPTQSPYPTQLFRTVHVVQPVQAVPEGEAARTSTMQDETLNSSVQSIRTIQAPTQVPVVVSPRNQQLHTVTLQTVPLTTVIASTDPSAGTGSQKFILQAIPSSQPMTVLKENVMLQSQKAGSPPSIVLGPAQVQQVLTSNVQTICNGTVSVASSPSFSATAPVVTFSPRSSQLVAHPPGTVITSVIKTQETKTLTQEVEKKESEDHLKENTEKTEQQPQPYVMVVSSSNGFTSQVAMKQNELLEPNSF
The target of another assay is T5, EHF (Homo sapiens, UniProt Q9NZC4 1-300).
T5 sequence: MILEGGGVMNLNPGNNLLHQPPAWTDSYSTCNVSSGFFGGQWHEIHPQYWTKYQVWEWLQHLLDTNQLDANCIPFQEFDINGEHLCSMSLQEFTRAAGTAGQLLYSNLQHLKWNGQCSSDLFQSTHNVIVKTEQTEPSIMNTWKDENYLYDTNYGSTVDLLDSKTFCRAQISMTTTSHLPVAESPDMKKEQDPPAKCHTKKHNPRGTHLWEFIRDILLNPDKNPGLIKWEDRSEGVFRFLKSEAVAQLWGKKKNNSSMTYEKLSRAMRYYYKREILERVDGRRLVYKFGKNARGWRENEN
The following applies: protein: recombinant; tags: N-terminal GST; dsDNA, one strand shown. The procedure, abridged: as §1

For another assay, the target named is SPI1 (Homo sapiens, UniProt P17947 1-270). The conditions noted are these: protein: recombinant; tags: N-terminal GST; dsDNA, one strand shown. Put shortly:
as §1

The target in the next assay is SPIB (Homo sapiens, UniProt Q01892 1-262). The following applies: protein: recombinant; tags: N-terminal GST; dsDNA, one strand shown. The procedure, abridged: as §1
SPIB, sequence (Q01892 whole entry): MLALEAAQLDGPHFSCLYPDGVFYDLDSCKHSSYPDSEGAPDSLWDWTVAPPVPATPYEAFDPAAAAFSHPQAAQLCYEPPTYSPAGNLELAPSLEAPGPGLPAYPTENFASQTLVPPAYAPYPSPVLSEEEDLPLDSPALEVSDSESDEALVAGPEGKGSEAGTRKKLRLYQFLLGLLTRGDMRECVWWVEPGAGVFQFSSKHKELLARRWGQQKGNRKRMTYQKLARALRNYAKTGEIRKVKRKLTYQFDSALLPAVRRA
The target of another assay is T6, ELK3 (Homo sapiens, UniProt P41970 1-407).
T6 sequence: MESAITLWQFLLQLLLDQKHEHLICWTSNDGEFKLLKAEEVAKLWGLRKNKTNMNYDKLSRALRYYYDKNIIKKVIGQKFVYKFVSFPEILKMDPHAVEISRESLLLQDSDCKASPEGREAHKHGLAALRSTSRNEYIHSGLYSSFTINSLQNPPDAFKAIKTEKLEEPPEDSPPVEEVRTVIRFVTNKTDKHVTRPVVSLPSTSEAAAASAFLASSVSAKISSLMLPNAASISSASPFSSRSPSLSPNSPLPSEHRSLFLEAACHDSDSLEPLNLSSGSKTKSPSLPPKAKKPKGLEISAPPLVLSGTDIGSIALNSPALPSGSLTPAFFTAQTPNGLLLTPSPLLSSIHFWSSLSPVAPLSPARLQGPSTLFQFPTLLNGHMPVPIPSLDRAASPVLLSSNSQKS
The following applies: protein: recombinant; tags: N-terminal GST; dsDNA, one strand shown. The procedure, abridged: as §1

The target in another assay is T7, FEV (Homo sapiens, UniProt Q99581 1-238).
T7 sequence: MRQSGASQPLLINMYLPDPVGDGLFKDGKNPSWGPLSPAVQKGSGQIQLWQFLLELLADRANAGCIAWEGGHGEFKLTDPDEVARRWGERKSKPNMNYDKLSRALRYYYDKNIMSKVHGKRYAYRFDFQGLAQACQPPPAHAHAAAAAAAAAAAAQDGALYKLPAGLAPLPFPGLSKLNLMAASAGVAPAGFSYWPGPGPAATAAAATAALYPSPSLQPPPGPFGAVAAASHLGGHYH
The conditions noted are these: protein: recombinant; tags: N-terminal GST; dsDNA, one strand shown. The procedure, abridged: as §1

Another assay addresses ETV5 (Homo sapiens, UniProt P41161 1-510). The conditions noted are these: protein: recombinant; tags: N-terminal GST; dsDNA, one strand shown. The procedure, abridged: as §1
The target in the next assay is HSF1 (Homo sapiens, UniProt Q00613 1-529). The following applies: protein: recombinant; tags: N-terminal GST; chain copies: 3; dsDNA, one strand shown. The procedure, abridged: as §1
HSF1, sequence (Q00613 whole entry): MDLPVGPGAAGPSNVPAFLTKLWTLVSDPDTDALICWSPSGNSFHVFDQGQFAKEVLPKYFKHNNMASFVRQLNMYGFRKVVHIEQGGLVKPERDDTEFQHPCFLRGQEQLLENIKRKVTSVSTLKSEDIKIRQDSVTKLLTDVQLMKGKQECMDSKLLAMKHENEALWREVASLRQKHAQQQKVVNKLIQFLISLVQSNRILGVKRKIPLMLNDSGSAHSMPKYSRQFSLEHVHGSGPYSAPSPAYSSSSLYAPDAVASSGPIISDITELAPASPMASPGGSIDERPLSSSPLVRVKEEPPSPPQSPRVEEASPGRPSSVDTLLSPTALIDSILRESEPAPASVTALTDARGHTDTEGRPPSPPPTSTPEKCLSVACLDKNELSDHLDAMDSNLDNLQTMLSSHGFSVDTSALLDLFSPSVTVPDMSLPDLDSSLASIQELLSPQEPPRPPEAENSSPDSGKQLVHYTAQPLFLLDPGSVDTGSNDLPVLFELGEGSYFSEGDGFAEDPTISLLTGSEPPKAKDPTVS
In the next assay the target is ELF4 (Homo sapiens, UniProt Q99607 1-663). The conditions noted are these: protein: recombinant; tags: N-terminal GST; dsDNA, one strand shown. The procedure, abridged:
as §1

The target in another assay is T8, ELK4 (Homo sapiens, UniProt P28324-2 1-405).
T8 sequence: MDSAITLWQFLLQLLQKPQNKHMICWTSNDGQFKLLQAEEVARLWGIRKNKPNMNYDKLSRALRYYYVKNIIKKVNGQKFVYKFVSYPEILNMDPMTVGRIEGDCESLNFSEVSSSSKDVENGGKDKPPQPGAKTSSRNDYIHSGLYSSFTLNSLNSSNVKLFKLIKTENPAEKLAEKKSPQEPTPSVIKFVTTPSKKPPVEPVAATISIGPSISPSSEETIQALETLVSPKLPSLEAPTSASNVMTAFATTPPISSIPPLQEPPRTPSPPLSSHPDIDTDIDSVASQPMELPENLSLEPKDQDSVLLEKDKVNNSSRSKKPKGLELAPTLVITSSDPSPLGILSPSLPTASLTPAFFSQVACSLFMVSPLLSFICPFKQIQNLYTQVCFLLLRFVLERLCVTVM
The following applies: protein: recombinant; tags: N-terminal GST; dsDNA, one strand shown. The procedure, abridged:
as §1

Another assay deals with T9, ETV2 (Homo sapiens, UniProt O00321 1-342).
T9 sequence: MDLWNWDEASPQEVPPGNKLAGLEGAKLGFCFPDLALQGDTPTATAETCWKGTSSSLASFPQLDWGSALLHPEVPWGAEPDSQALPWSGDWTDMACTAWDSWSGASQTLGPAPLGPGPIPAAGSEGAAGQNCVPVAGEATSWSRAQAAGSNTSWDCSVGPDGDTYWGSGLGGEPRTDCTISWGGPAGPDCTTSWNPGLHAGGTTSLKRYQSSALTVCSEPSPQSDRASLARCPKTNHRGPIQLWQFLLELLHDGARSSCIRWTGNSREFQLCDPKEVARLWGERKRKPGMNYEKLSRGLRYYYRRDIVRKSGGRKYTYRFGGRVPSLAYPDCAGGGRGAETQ
The conditions noted are these: protein: recombinant; tags: N-terminal GST; dsDNA, one strand shown. Put shortly:
as §1

A further assay deals with T10, ELF3 (Homo sapiens, UniProt P78545 1-371).
T10 sequence: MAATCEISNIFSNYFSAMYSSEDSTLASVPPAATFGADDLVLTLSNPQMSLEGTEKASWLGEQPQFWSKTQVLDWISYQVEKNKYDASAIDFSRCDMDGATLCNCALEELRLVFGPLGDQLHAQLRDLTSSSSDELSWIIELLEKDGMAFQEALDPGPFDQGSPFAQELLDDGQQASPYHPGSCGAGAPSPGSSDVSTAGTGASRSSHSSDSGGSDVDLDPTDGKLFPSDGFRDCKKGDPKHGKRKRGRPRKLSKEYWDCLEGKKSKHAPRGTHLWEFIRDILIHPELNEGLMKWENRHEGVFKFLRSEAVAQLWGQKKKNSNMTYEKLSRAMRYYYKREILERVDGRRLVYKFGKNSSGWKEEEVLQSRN
The conditions noted are these: protein: recombinant; tags: N-terminal GST; dsDNA, one strand shown. Put shortly:
as §1

In the next assay the target is CRX (Homo sapiens, UniProt O43186 1-299). The conditions noted are these: protein: recombinant; tags: N-terminal GST; dsDNA, one strand shown. The procedure, abridged:
as §1

Another assay concerns the target ETV1 (Homo sapiens, UniProt P50549 1-477). The conditions noted are these: protein: recombinant; tags: N-terminal GST; dsDNA, one strand shown. Put shortly:
as §1

CRX, sequence (O43186 whole entry): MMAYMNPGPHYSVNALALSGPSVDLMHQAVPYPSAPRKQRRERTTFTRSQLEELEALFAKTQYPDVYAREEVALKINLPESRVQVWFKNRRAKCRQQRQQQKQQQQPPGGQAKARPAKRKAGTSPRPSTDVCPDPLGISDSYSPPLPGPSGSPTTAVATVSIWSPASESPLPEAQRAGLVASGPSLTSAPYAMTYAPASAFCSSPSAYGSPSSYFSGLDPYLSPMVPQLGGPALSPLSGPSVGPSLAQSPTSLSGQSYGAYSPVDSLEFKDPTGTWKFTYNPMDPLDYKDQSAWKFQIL
ETV1, sequence (P50549 whole entry): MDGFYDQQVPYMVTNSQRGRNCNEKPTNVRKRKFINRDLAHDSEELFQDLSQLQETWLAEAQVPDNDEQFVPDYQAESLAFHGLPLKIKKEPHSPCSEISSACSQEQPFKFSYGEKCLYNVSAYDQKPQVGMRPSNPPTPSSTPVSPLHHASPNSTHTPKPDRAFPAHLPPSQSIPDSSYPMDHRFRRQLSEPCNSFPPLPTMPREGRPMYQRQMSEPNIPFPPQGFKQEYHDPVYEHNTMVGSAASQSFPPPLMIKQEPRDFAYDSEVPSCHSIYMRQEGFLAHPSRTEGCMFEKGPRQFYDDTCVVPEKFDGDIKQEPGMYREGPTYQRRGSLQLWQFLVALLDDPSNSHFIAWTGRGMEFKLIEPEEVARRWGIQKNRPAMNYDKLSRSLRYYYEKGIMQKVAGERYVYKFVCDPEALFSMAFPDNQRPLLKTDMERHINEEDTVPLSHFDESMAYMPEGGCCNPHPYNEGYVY
ELF4, sequence (Q99607 whole entry): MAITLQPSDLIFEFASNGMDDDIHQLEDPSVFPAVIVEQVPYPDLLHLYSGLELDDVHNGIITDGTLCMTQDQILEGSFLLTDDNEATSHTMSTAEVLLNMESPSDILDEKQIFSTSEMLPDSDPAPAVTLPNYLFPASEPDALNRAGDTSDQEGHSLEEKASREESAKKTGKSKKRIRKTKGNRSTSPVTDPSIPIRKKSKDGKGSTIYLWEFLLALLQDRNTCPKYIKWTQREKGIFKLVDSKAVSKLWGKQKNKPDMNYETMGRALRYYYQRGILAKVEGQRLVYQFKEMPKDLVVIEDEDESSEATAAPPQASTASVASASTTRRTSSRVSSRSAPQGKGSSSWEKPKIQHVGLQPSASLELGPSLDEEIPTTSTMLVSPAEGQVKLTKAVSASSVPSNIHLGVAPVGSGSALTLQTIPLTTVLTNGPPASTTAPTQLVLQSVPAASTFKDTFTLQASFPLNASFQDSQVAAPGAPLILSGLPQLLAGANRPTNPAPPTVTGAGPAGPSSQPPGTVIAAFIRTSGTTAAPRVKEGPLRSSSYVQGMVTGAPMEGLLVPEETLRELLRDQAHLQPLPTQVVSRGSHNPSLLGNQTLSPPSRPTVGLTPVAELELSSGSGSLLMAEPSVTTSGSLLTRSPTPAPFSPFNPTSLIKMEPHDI
ETV5, sequence (P41161 whole entry): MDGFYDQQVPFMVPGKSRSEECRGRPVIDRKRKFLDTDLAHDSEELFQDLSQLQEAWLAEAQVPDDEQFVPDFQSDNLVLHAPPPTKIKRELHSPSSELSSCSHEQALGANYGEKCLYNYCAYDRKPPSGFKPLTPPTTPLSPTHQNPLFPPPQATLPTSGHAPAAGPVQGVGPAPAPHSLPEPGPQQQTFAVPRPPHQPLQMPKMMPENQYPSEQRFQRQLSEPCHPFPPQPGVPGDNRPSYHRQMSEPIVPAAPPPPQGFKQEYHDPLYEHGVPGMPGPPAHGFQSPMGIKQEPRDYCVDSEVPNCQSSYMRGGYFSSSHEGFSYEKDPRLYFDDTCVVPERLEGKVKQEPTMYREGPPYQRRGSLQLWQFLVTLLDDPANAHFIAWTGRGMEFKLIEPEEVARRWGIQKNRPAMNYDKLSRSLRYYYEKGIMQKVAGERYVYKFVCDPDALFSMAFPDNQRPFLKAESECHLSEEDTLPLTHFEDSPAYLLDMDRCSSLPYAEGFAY

As to TACAAA, the binding signal in the assay with FLI1 is 1.14 fold enrichment (6-mer frequency, TF over GST control); with ELK1 it was 1.14 fold enrichment (6-mer frequency, TF over GST control); in the assay with GABPA it was 1.1 fold enrichment (6-mer frequency, TF over GST control); in the assay with ERG, 1.08 fold enrichment (6-mer frequency, TF over GST control); with ELF1 it was 1.14 fold enrichment (6-mer frequency, TF over GST control); in the assay with EHF, 1.2 fold enrichment (6-mer frequency, TF over GST control). Besides, the binding signal with SPI1 is 1.07 fold enrichment (6-mer frequency, TF over GST control); in the assay with SPIB, 1.06 fold enrichment (6-mer frequency, TF over GST control); with ELK3 it was 1.06 fold enrichment (6-mer frequency, TF over GST control); in the assay with FEV, 1.11 fold enrichment (6-mer frequency, TF over GST control); in the assay with ETV5, 1.15 fold enrichment (6-mer frequency, TF over GST control); with HSF1, 1.12 fold enrichment (6-mer frequency, TF over GST control). The binding signal in the assay with ELF4 was 1.13 fold enrichment (6-mer frequency, TF over GST control); in the assay with ELK4 it was 1.09 fold enrichment (6-mer frequency, TF over GST control); with ETV2 it was 1.17 fold enrichment (6-mer frequency, TF over GST control); with ELF3, 1.06 fold enrichment (6-mer frequency, TF over GST control); with CRX, 1.22 fold enrichment (6-mer frequency, TF over GST control); with ETV1, 1.14 fold enrichment (6-mer frequency, TF over GST control).
